A selection: hits, their analogues and other compounds. The true share with any hit is near 1%.
TSHR antag – antagonists of human thyroid stimulating hormone receptor; AID 504810; actives 0.2% (n = 330,000); P16473; activity change, negative = inhibition, % at 11.5 µM; TSHR-expressing cells, TSH-stimulated cAMP HTRF, 2 h; stronger effect = lower value;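 active = activity change below a set negative limit, meaning inhibition stronger than a set level, cut at about -70% in these data; inconclusive = activity change between two set negative limits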; note: % is set by controls: 0 for no effect and ±100 for the full control effect
Target sequence (P16473 whole entry, looked up): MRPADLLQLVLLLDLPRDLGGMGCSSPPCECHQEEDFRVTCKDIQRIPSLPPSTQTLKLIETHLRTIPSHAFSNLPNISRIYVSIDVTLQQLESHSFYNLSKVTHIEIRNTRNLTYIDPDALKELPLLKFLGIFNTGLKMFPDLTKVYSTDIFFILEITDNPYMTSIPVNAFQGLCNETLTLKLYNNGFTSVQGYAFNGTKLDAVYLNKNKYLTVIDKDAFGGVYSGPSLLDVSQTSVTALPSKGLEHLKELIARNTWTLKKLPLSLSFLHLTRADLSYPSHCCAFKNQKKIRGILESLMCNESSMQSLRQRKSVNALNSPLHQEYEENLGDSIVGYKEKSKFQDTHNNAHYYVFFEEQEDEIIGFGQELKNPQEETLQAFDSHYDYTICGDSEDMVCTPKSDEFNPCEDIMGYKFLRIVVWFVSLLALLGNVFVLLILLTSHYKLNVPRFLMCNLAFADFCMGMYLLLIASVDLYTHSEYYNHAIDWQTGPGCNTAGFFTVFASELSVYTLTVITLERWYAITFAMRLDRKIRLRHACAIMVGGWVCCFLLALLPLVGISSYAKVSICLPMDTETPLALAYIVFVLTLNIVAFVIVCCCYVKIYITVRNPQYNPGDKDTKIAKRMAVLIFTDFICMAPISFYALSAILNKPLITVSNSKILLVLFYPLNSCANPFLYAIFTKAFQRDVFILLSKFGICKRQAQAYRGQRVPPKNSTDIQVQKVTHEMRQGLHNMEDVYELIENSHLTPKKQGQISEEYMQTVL
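Cell-based HTRF cAMP assay; TSHR cells + compound, TSH EC80 (4nM final), 2 h, 37 deg C. Lysis with anti-cAMP cryptate and cAMP-d2, 30 min RT, read 665/620 nm.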
gsp antagonist – gsp mutant antagonism | gsp-mutant cells, cAMP HTRF, 30 min | Potency, µM (top dose mostly 76.9 µM), without a hit: at the highest dose activity change, negative = inhibition, most hits filed as inhibitors | actives 0.4% (n = 340,000); calls by dose curve; cell line not stated here;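 note: intracellular cAMP measured with PDE inhibitor Ro 20-1724 present during compound exposure; potency is the fitted concentration of half-maximal effect; % is set by controls: 0 for no effect and ±100 for the full control effect; nearly all actives have a fitted effect of over 65% in size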
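Cells, 2000/well, grown 16–24 h in DMEM 10% FBS with 0.5 mg/ml G418, then compounds plus […] (300 uM addition stock), 30 min at 37C. cAMP read by HTRF (cAMP-d2 and anti-cAMP antibody-K in lysis buffer) after 30 min RT.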
gsp agonist – agonists of gsp mutant (McCune-Albright syndrome) | gsp mutant cells, cAMP HTRF, 30 min | Potency, µM (titrated, usually from 76.9 µM), without a hit: at the top dose activation (cAMP increase), hits mostly activators | actives 0.13% (n = 340,000); active = well fitted activation curve with a large enough effect; inconclusive = small, poorly fitted or top-dose-only effect, or another doubt; inactive = no such curve, though single readings can be large or run the other way; cell line not stated here;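 note: phosphodiesterase inhibitor Ro 20-1724 added with compounds to block cAMP breakdown; potency is the fitted concentration of half-maximal effect; nearly all actives have a fitted effect of over 60% in size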
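Cells in DMEM/10% FBS with G418 were pretreated with compounds in DMSO plus […] (300 uM stock) for 30 min at 37C. cAMP was measured by HTRF (cAMP-d2 plus anti-cAMP antibody-K) after 30 min at room temperature.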
RXFP1 ag – agonists of human relaxin receptor RXFP1. Q9HBX9. Potency, µM (series often up to 57.5 µM), without a hit: at the highest dose activation, actives largely listed as activators. actives 0.3% (n = 370,000). HEK293T-RXFP1 cAMP TR-FRET, 30 min; response scale: percent of porcine relaxin response, buffer zero; active = well fitted activation curve with a large enough effect; inconclusive = small, poorly fitted or top-dose-only effect; note: potency is the fitted concentration of half-maximal effect; % is set by controls: 0 for no effect and ±100 for the full control effect; nearly all actives have a fitted effect of over 60% in size
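cAMP rise read by TR-FRET after 30 min, 37C compound exposure (up to 58 uM) in RXFP1-transfected HEK293 cells with Ro 20174 present. EC50 from Hill-equation fits, with 29 nM porcine relaxin as 100% and buffer as basal.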
RXFP1 antag – antagonists of human relaxin receptor RXFP1; Q9HBX9; HEK293-RXFP1, relaxin-stimulated cAMP HTRF, 30 min; stronger effect = lower value; activity change, negative = inhibition, % at 57.5 µM; actives 0.59% (n = 350,000); AID 1259400;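 active = activity change of -60% or lower, but not beyond a set lower limit; inconclusive = change between -60% and -40%, or beyond the set limit; inactive = change above -40%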; note: % is set by controls: 0 for no effect and ±100 for the full control effect
* hit, by the source's call; ? = inconclusive; / = no result shown; ! = not active in a repeat; [ ] = remark or other dose.

SMILES | TSHR antag | gsp antagonist | gsp agonist | RXFP1 ag | RXFP1 antag
S=c1nc(-c2ccc(Br)cc2)[nH]c2ccccc12 | -1.0 | -1.2% | ? | 13.6% | 17.8
c1csc(-c2nnc(NC3CCCCC3)c3ccccc23)c1 | -13.8 | 39.8µM* | -8.7% | -1.3% | -26.9
COc1cc(NC(=O)C2CCN(c3nc4ccccc4nc3C(F)(F)F)CC2)cc(OC)c1 | / | / | / | -0.2% | /
CCOc1ccc(-n2c(SCC(=O)Nc3cc(C)on3)nc3c(c2=O)SCC3)cc1 | -84.9* | 3.6% | 3.5% | -1.0% | -1.3
C=C(C)Cn1c(-c2ccncc2)n[nH]c1=S | 3.1 | / | -19.1%[15.4 µM] | 1.1% | -66.8*
Cc1c(N=Nc2c(-c3ccc([N+](=O)[O-])cc3)[nH]n(C(N)=S)c2=O)cccc1[N+](=O)[O-] | -42.8 | 8.91µM* | -15.9% | -1.7% | -24.3
CCCCc1cc(=O)oc2cc(C)c3c(C)coc3c12 | / | / | / | 2.4% | -15.1
COc1ccc(OC)c(/C=C2\SC(=S)N(NS(=O)(=O)c3ccccc3)C2=O)c1 | -22.8 | 17.8µM* | ? | 0.9% | 0.1
CCN(CC)CCNC(=O)c1ccc2c(=O)n3nc(Nc4ccccc4)sc3nc2c1 | / | / | / | 13.5% | -1.5
O=C(CN1C(=O)c2ccccc2S1(=O)=O)NC(Nc1ccccc1F)C(Cl)(Cl)Cl (stereo not given) | -14.0 | -23.6% | -17.8% | 2.6% | -105.1*
Cc1ccc(Cl)cc1N1CCN(C(=O)C(C)n2ncn3cccc3c2=O)CC1 (stereo not given) | -19.2 | -16.4% | -0.9% | 28.2µM*! | -0.8
COc1ccc2[nH]c(=O)c(CN(CC3CCCO3)C(=O)Nc3ccc(F)cc3)cc2c1 (stereo not given) | -26.7 | 31.6µM* | 10.5% | -0.6% | /
Cc1oc2cc(Br)c(O)c(Br)c2c1-c1ccccc1 | -9.6 | -12.6% | 8.7%[15.4 µM] | 0.0% | -100.6*
CCn1ccc2cc(S(=O)(=O)N3CCCN(C(=O)NCC(C)C)CC3)ccc21 | / | / | / | 0.3% | /
CCOc1ccc(-n2c(=O)c3c4c(sc3n(CC(=O)NC(C)CC)c2=O)CCC4)cc1 (stereo not given) | / | / | / | 4.0% | -3.0
CCOC(=O)c1cnc(-n2nc(C)cc2C)nc1Nc1ccc(C)cc1 | -3.7 | 4.3% | -38.2% | 2.5% | -5.0
O=C(Nc1ccc2c(c1)OCCO2)c1cnc2ccccn2c1=O | / | -3.0% | 8.91µM* | / | 14.5
NC(=O)c1cccc(C[C@H](C(=O)O)N2C(=O)c3ccc(C(=O)O)cc3C2=O)c1 | 0.7 | / | / | 1.7% | /
COc1ccc(CC(=O)NNS(=O)(=O)c2ccc([N+](=O)[O-])cc2)cc1OC | 3.5 | 6.9% | 1.3% | -0.7% | -84.0*
CCOC(=O)CCc1c(C)c2cc3c(c(C)c2oc1=O)OCN(CCc1ccccc1OC)C3 | / | / | / | 10.4% | -3.4
O=C(COc1ccc(Cl)cc1Cl)NCC1(N2CCOCC2)CCCCC1 | 6.4 | -17.0% | -22.2%[15.4 µM] | / | -15.8
CC(Oc1ccc2c3c(c(=O)oc2c1)CCC3)C(=O)NCC1CCC(C(=O)O)CC1 (stereo not given) | -7.1 | 31.6µM* | / | 3.2% | /
O=c1[nH]c(=O)n(Cc2ccc(Oc3ccccc3)cc2)cc1Br | -12.3 | / | / | 3.5% | /
CC12CCC(C(=O)N(CSC(=S)N/N=C\c3ccccc3)C1=O)C2(C)C (stereo not given) | -5.2 | 3.9% | 7.2% | 0.0% | 15.0
COc1cccc(C(=O)Nc2ccccc2N2CCCC2)c1 | 3.7 | -6.7% | 4.7% | 0.8% | 5.6
SMILES | TSHR antag | gsp antagonist | gsp agonist | RXFP1 ag | RXFP1 antag
Cn1c(=O)c2cc(S(=O)(=O)NC(Cc3ccccc3)C(=O)Nc3ccc(F)cc3)ccc2n(C)c1=O (stereo not given) | / | / | / | 3.2% | /
Cn1c(=O)c([N+](=O)[O-])c(-n2ccnc2)c2ccccc21 | -25.1 | ? | -4.3%[15.4 µM] | 1.6% | -110.1*
COc1ccc(/C=C/C(=O)N2CCN(C)CC2)cc1OC | -122.0* | 1.9% | 28.2% | -1.9% | -5.1
COc1ccc(-c2nc3c(c(SCC(=O)N4CCOCC4)n2)Cc2c(CO)cnc(C)c2O3)cc1 | -134.7* | -25.8% | 12.8% | -2.4% | 1.7
Cc1ccc(N=Cc2cc(Cc3ccccc3Cl)cc([N+](=O)[O-])c2O)c(O)c1 | -39.8 | -28.6% | -102.2% | -4.7% | -96.1*
Cc1cc(C)cc(NC(=O)Cn2nnc(C(=O)Nc3cc(C)cc(C)c3)c2N)c1 | / | / | / | 3.4% | /
CCC(C(=O)Nc1ccsc1C(=O)OC)c1ccccc1 (stereo not given) | 4.8 | ? | 2.5%[15.4 µM] | -0.2% | -63.5*

Screens deposited in PubChem BioAssay by National Center for Advancing Translational Sciences (NCATS).
